Experimental findings from PubChem BioAssay (NCI) are described below.

The nature of experiment [1]: NCI Yeast Anticancer Drug Screen. Data for the rad50 strain (AID 155).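 Further: 0% = growth of vehicle-only cultures of the same strain.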 To be noted: S. cerevisiae rad50 strain growth inhibition; at 50.0 µM; active compounds read high. A digest of the protocol:
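Compounds were tested on a yeast strain with an engineered DNA damage repair alteration; the reported value is growth inhibition normalised to vehicle treatment.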

Experiment [2] can be described thus: NCI Yeast Anticancer Drug Screen. Data for the mec2-1 strain (AID 157). To be noted: S. cerevisiae mec2-1 strain, at 50.0 µM, active compounds read high. A digest of the protocol: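 Test agents were screened against the mec2-1 yeast strain, with defined DNA repair or cell cycle alteration. Growth was scored as inhibition against vehicle-only controls.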
The nature of experiment [3]: NCI Yeast Anticancer Drug Screen. Data for the sgs1 mgt1 strain (AID 161).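 Further: 0% = growth of cultures given vehicle only.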 To be noted: S. cerevisiae sgs1 mgt1 strain, at 50.0 µM, active compounds read high. The procedure, abridged:
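Genetically altered yeast, compound exposure, growth inhibition relative to vehicle.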

Experiment [4] is described as follows: NCI Yeast Anticancer Drug Screen. Data for the cln2 rad14 strain (AID 165).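 Further: 0% = growth equal to vehicle treated cultures.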 To be noted: S. cerevisiae cln2 rad14 strain, at 50.0 µM, active compounds read high. A digest of the protocol:
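Growth of compound-exposed yeast (cln2 rad14 genotype) measured and expressed as inhibition relative to vehicle.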

A short description of experiment [5]: NCI Yeast Anticancer Drug Screen. Data for the bub3 strain (AID 167). To be noted: S. cerevisiae bub3 mutant strain, at 50.0 µM, active compounds read high. A digest of the protocol:
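Growth of a checkpoint-deficient yeast mutant is measured after compound exposure. Values represent inhibition relative to vehicle.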

Experiment [6] can be described thus: NCI Yeast Anticancer Drug Screen. Data for the mlh1 rad18 strain (AID 175). To be noted: S. cerevisiae mlh1 rad18 strain growth inhibition; at 50.0 µM; active compounds read high. The procedure, abridged: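 In this whole-cell yeast screen, a strain with altered DNA damage repair is challenged with compound, and its growth is measured against matched vehicle-treated controls.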

Structures are written as SMILES. About 79,000 compounds went through this panel and 15% of them were active in at least one assay; those are over-represented in the sample as a whole. Values without a mark were called inactive. The source made the active and inactive calls. No stated cut-off is given here; in the data, active means growth inhibition above about 70%; inactive means the rest.

In the case of `O=Cc1cccc(/C=N/Nc2nnc(N/N=C/c3cccc(C=O)c3)c3ccccc23)c1`, the growth inhibition in experiment [1] is 30.6%; in experiment [2] it was 26.5%; in experiment [3], 35.5%; in experiment [4], 33.1%; in experiment [5], -3.2%; in experiment [6], 17.1%.
For the compound `COc1ccc(CCN2CCc3c(C)c(C#N)c4nc5ccccc5n4c32)cc1OC`, the growth inhibition in experiment [1] is 5.75%; in experiment [2], 26%; in experiment [3], 28.5%; in experiment [4], 12.1%; in experiment [5], 52.4%; in experiment [6], 34.5%.
As to `O=C(O)Cn1c(=O)ccc2ccccc21`, the growth inhibition in experiment [1] is 4.4%; in experiment [2], -3.25%; in experiment [3] it was -8.55%; in experiment [4], -37.7%; in experiment [5], -7.7%; in experiment [6] it was 4.9%.
With `CCOC(=O)C1Cc2c(n(C3CCCCC3)c(=O)n(C)c2=O)OC1c1ccccc1` (stereo unspecified), the growth inhibition is 14.4% in experiment [1]; -5.15% in experiment [2]; -7% in experiment [3]; 16.1% in experiment [4]; 2.55% in experiment [5]; -8.05% in experiment [6].
Regarding `ClC(Cl)=C(Cl)C1(Cl)CC1COCc1ccccc1` (stereo unspecified), the growth inhibition in experiment [1] is 45.5%; in experiment [2] it was -10.1%; in experiment [3] it was -4.05%; in experiment [4], 17.9%; in experiment [5] it was -7.85%; in experiment [6], -3%.
For the compound `Cc1cc(Cc2ccc3c(c2)OCO3)ccc1OCC(=O)O`, the growth inhibition is 15.1% in experiment [1]; 18.3% in experiment [2]; 15.6% in experiment [3]; 13.4% in experiment [4]; 20.8% in experiment [5]; 23.8% in experiment [6].
In the case of `O=c1cc(C=Nc2ccc(-c3csc(-c4ccccc4)n3)cc2)[nH]c(=S)[nH]1`, the growth inhibition is 97.2% (active) in experiment [1]; 91.2% (active) in experiment [2]; 97.7% (active) in experiment [3]; 97.2% (active) in experiment [4]; 96.5% (active) in experiment [5]; 98% (active) in experiment [6].
As for `NC(=O)NC(=S)NC(=O)c1ccccc1`, the growth inhibition in experiment [1] is -2.95%; in experiment [2], 0.95%; in experiment [3], -2.95%; in experiment [4] it was -33.5%; in experiment [5], -28.8%; in experiment [6], -7%.
Regarding `O=c1c(-c2ccccc2)c(O)on1/C=C1/C=CC=N1`, the growth inhibition in experiment [1] was -8.6%; in experiment [2] it was -25.2%; in experiment [3] it was 3.5%; in experiment [4] it was 3.8%; in experiment [5] it was 7.2%; in experiment [6] it was 1.5%.
Turning to `CCCCCCCC(=O)OC(CC)CCCC` (stereo unspecified), the growth inhibition in experiment [1] was 5.25%; in experiment [2] it was -9.9%; in experiment [3], 1.5%; in experiment [4], 8.35%; in experiment [5] it was 3.6%; in experiment [6] it was -1.2%.
`CSc1nnc(CCC(=O)Nc2ccc(Cl)cc2Cl)o1`: the growth inhibition was 0.75% in experiment [1]; 12.5% in experiment [2]; 10.9% in experiment [3]; 10.3% in experiment [4]; 14.4% in experiment [5]; -10.2% in experiment [6].
Take `CC(=O)OC1c2ccccc2C(=O)C1(OC(C)=O)c1ccccc1` (stereo unspecified): the growth inhibition in experiment [1] is 0.7%; in experiment [2], 11.3%; in experiment [3], 12.7%; in experiment [4] it was 25.3%; in experiment [5], -10.9%; in experiment [6] it was 43.9%.
Regarding `N=Cc1ccccc1O`, the growth inhibition in experiment [1] is -3.3%; in experiment [2] it was -10.3%; in experiment [3], -4.8%; in experiment [4], 7.8%; in experiment [5], 2.9%; in experiment [6] it was 2.55%.
As for `NC(CCSCC(F)F)C(=O)O` (stereo unspecified), the growth inhibition was 19.4% in experiment [1]; 8.9% in experiment [2]; 3.95% in experiment [3]; 6.95% in experiment [4]; -22% in experiment [5]; 25.4% in experiment [6].
For `O=C(O[C@H]1[C@@H]2C=CO[C@@H](OC3OC(CO)C(O)C(O)C3O)[C@@H]2[C@@]2(CO)O[C@@H]12)c1ccc(O)c(O)c1` (stereo partly specified), the growth inhibition in experiment [1] is -20.3%; in experiment [2], -40%; in experiment [3], -4.6%; in experiment [4], 3.1%; in experiment [5] it was -8.35%; in experiment [6], 0.4%.
As to `CC(NC(=O)C(N)CC(=O)O)NC(=O)C1CCC1` (stereo unspecified), the growth inhibition in experiment [1] was -39.9%; in experiment [2], -48.1%; in experiment [3] it was -19.2%; in experiment [4], 24.6%; in experiment [5], 8.6%; in experiment [6], -35.8%.
Turning to `Cc1ccc(S(=O)(=O)Nc2ccc(O)cc2)cc1`, the growth inhibition in experiment [1] was -11.2%; in experiment [2], -15.2%; in experiment [3], -15.2%; in experiment [4], -27%; in experiment [5], -7.6%; in experiment [6] it was -5.4%.
Regarding `C[C@@H]1Nc2ccccc2[C@H]1C`, the growth inhibition is -25.6% in experiment [1]; -37.5% in experiment [2]; -53.1% in experiment [3]; 7.75% in experiment [4]; -42.6% in experiment [5]; -8.1% in experiment [6].
As to `CCCCNC(C(=O)c1ccc(N(C)C)cc1)c1ccccc1` (stereo unspecified), the growth inhibition in experiment [1] was 3.7%; in experiment [2], -10.6%; in experiment [3] it was -3.1%; in experiment [4] it was -8.15%; in experiment [5] it was 2.95%; in experiment [6], -13.9%.
Take `CC1C2CCC3(CCC4C5(C)CCCC4(CN(CCO)C5)C3C2)C1O` (stereo unspecified): the growth inhibition in experiment [1] is 2.1%; in experiment [2] it was -24.4%; in experiment [3], 5.3%; in experiment [4], 13.8%; in experiment [5], -2.4%; in experiment [6], -8.4%.
`CC(=O)OCC1OC(n2nc(C#N)c(C#N)n2)C(OC(C)=O)C1OC(C)=O` (stereo unspecified): the growth inhibition was 37.9% in experiment [1]; -3% in experiment [2]; 3.15% in experiment [3]; 8.05% in experiment [4]; -5.85% in experiment [5]; 1.15% in experiment [6].
